Screening results deposited in PubChem BioAssay by National Center for Advancing Translational Sciences (NCATS).
HEK293 tox = cytotoxic compounds in HEK 293 cells. 94,000 tested, 6.6% active. Potency, µM (series often up to 115 µM), for the others: at the top dose activity change, negative = cytotoxicity, usual class: inhibitors. AID 1345083. HEK 293 viability, ATP luminescence (CellTiter-Glo), 48-72 h; further: on the % scale 0 is the no-effect control and ±100 the full control effect; nearly all actives have a fitted effect of over 60% in size
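Pintool-delivered compounds were incubated with HEK 293 cells (250 cells/well) at 37 degree Celsius for 48 or 72 hr. ATP-dependent luminescence (CellTiter-Glo) then reported remaining viable cells.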
3T3 cytotox = cytotoxic compounds in NIH 3T3 cells. NIH 3T3 viability, CellTiter-Glo ATP luminescence, 48-72 h. Potency, µM (top dose mostly 96.7 µM), inactives show top-dose activity change, negative = cytotoxicity, hits mostly inhibitors. 94,000 tested, 4.3% active. AID 1345082; further: on the % scale 0 is the no-effect control and ±100 the full control effect; nearly all actives have a fitted effect of over 55% in size
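ATP-dependent luminescence (CellTiter-Glo) served as the viability signal for NIH 3T3 cells treated with compound for 48 or 72 hr at 37 °C.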
FLuc inh-1 = inhibitors of firefly (Photinus pyralis) luciferase; purified P. pyralis luciferase, luminescence, biochemical; Potency, µM (series often up to 115 µM), hits mostly inhibitors; 76,000 tested, 2.5% active; AID 1347043; further: on the % scale 0 is the no-effect control and ±100 the full control effect; nearly all actives have a fitted effect of over 65% in size
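Inhibitors were tested against purified firefly luciferase in a biochemical, low-substrate format (both substrates at 10uM) and luminescence measured with a CCD imager.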
HEK293 viab = counter-screen for SNCA expression inhibitors: cell viability | 150,000 tested, 0.12% active | HEK-293-SNCA-luc viability, GF-AFC fluorescence, 24 h | Potency, µM (highest dose often 57.1 µM), without a hit: at the highest dose activity change, negative = cytotoxicity, hits mostly cytotoxic;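 further: 0% = DMSO-treated cells and -100% = medium-only wells without cells; nearly all actives have a fitted effect of over 30% in size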
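HEK-293-SNCA-luc cells (1500/well) plated 24 h, then exposed 24 h to a dilution series; GF-AFC added 30 min at 37C, fluorescence 405/540 nm; normalised to medium-only and DMSO wells, Hill fit.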
SNCA expr inhib = SNCA gene expression inhibition | HEK-293 SNCA-luciferase knock-in, luminescence, 24 h | Potency, µM (series often up to 57.2 µM), without a hit: top-dose activity change, negative = inhibition, most hits filed as inhibitors | 140,000 tested, 0.17% active | AID 1671194;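 further: plate controls were DMSO cells for no effect and cell-free wells for full effect; nearly all actives have a fitted effect of over 45% in size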
hNpr1 antagonist = blocks ANP-stimulated signaling of human Npr1 receptor; AID 1347048; Potency, µM (top dose mostly 46.3 µM), inactives show at the highest dose activity change, negative = inhibition, actives largely listed as inhibitors; 76,000 tested, 1.6% active; P16066; HEK293 hNpr1 GloSensor cGMP, ANP-stimulated luminescence; calls by dose curve; further: on the % scale 0 is the no-effect control and ±100 the full control effect; nearly all actives have a fitted effect of over 60% in size
Target sequence (P16066 whole entry, looked up): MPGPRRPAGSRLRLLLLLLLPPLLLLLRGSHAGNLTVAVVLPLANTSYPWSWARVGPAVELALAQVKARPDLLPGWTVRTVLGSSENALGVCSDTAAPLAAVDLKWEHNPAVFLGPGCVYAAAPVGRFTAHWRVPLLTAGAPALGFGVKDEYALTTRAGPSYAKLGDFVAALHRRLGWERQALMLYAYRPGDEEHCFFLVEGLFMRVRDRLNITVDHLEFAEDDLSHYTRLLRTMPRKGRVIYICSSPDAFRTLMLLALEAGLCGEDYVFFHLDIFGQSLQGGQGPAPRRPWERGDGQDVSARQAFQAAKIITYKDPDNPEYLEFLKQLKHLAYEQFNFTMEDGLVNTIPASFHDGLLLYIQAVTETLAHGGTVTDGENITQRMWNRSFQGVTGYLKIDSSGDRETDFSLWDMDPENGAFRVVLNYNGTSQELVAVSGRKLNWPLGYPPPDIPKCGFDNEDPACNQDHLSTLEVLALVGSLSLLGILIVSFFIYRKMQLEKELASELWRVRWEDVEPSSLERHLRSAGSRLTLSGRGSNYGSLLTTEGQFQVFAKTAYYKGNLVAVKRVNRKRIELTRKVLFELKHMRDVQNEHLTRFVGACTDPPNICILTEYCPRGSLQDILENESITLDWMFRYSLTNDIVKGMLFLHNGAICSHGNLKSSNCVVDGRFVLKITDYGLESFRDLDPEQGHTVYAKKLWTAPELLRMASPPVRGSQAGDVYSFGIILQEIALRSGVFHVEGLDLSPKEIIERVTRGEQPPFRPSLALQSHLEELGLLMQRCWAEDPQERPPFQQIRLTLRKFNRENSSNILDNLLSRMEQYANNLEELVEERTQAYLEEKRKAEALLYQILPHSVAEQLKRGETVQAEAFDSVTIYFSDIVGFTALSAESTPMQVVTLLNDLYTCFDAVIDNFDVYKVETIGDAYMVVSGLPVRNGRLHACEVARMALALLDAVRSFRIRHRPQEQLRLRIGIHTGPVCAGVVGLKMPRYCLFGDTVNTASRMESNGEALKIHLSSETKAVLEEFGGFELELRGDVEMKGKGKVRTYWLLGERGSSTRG
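HEK293 cells stably expressing human Npr1 and cGMP GloSensor pGS-40F, loaded 2 h with 2% GloSensor reagent, given compound 30 min at room temperature. Luminescence read before and 20 min after 0.1 nM hNppA.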
FLuc SDR no ATP = firefly luciferase binding stabilization, ATP absent; shares compounds with FLuc inh-1; Potency, µM (series often up to 32.7 µM), without a hit: at the top dose activation (signal gain), most hits filed as activators; 1,300 tested, 7.8% active; Purified FLuc-C-HiBiT, Nano-Glo HiBiT luminescence, no ATP; further: nearly all actives have a fitted effect of over 55% in size
FLuc SDR ATP = firefly luciferase binding stabilization, ATP added; 1,300 tested, 8.7% active; purified FLuc-C-HiBiT + ATP, HiBiT complementation luminescence; Potency, µM (series often up to 32.7 µM), inactives show at the top dose activation (gain of signal), actives largely listed as activators; shares compounds with FLuc inh-1;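 further: signal reports ligand binding via conformational change of the enzyme rather than luciferase catalysis; % of control where 0% means no effect; nearly all actives have a fitted effect of over 55% in size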
FLuc inh-2 = firefly luciferase enzyme inhibition; AID 1963320; Potency, µM (doses to about 32.7 µM), inactives show at the highest dose activity change, negative = inhibition, usual class: inhibitors; shares compounds with FLuc inh-1; 1,300 tested, 42% active; purified FLuc-C-HiBiT enzyme, luciferin luminescence; further: on the % scale 0 is the no-effect control and ±100 the full control effect; nearly all actives have a fitted effect of over 70% in size
Numbers without * were called inactive; i = inactive; u = inconclusive; x = no result shown; [ ] = another dose, or the depositor's remark. An excerpt weighted towards active compounds, which were near 7.4% of everything screened. Unless noted, the call rests on the fitted dose curve; in most records, active means well fitted curve in the direction sought with a large enough effect; inconclusive means small, poorly fitted or top-dose-only effect, or another doubt; inactive means no such curve, though single readings can be large; an effect the other way counts as inactive or inconclusive. Potency means the concentration at half of the fitted maximal effect.

SMILES	HEK293 tox	3T3 cytotox	FLuc inh-1	HEK293 viab	SNCA expr inhib	hNpr1 antagonist	FLuc SDR no ATP	FLuc SDR ATP	FLuc inh-2
CC(C)n1cc(-c2cc(C(=O)N3CCC(C)(C)C3)c3ccc(F)cc3n2)cn1	u	u	5µM*	-13%	18%	-13%	u	u	5µM*
O=C(Nc1cnc(-c2ccccc2)nc1)C1CCCC1	u	-22%	1µM*	-10%	u	10µM*	u	u	2.5µM*
COc1ccc(NC(=O)c2cc3c(=O)[nH]c(C)cn3n2)cc1OC	u	-19%	7.1µM*	4%	66%	0%	u	u	9.9µM*
Cc1nn(-c2ccccc2)c2c1C(C1CC1)N(C1CCN(Cc3cccc(C(F)(F)F)c3)CC1)C2=O (stereo not given)	-2%	1%	x	x	x	x	x	x	x
COc1cccc(-c2c(C(=O)NCC3CC3)nc3sccn23)c1	-28%	u	x	-10%	39%	x	x	x	x
COc1ccc(S(=O)(=O)Nc2ccc(C)n(CC(=O)NCc3ccc(C)o3)c2=O)cc1	-7%	i	i	1%	1%	-4%	x	x	x
Cc1ccccc1C(=O)NC1CCN(c2ccc3nnc(C)n3n2)CC1	-28%	-28%	x	x	x	x	x	x	x
O=C(NCCc1ccccc1F)C1CCc2nnc(CN[S+](=O)([O-])c3ccccc3Cl)n21 (stereo not given)	-7%	-23%	x	-2%	16%	x	x	x	x
COc1ccc(C(=O)N2CCN(CCn3nc4n(c3=O)CCCC4)CC2)cc1	-17%	-2%	x	x	x	x	x	x	x
Cc1ccc(-n2ncc3c(N4CCN(C)CC4)ncnc32)cc1	x	x	x	-7%	-45%	x	23%	u	5.6µM*
CN(C)c1ccc(C(=O)N2CCCN(c3cc(-c4ccc(Cl)cc4)[nH]n3)CC2)cc1	u	u	i	-17%	u	u	x	x	x
C[S+](=O)([O-])c1ccc(-c2cc(C(=O)NC3CC3)nn3cccc23)cc1	u	u	x	-11%	6%	x	x	x	x
COc1cccc(C(=O)Nc2ccc(O)c(-c3nc4ccccc4s3)c2)c1	x	x	x	x	x	x	13%	8%	-8%
Cc1ccc(-n2nc(C)c([C@H]3C=C[C@@H](O)C3)c2C)cc1Cl	u	u	1.1µM*	-12%[87.6 µM]	-3%[87.6 µM]	18µM*	25%[49.3 µM]	u	13µM*
Cc1cccc(OCC(=O)Nc2cccc(-c3nc4ccccc4s3)c2)c1	x	x	x	x	x	x	14%	10%	u
O=C(COc1ccccc1)NC[C@H]1O[C@H](Cc2cc(-c3ccccc3)on2)CC[C@@H]1O	u	u	i	2%[87.6 µM]	12%[87.6 µM]	3%[70.6 µM]	x	x	x
CC1CCN(C(=O)c2csc(N3CCN(c4ccc(Cl)cc4)CC3)n2)CC1	u	u	i	-15%	u	u	x	x	x
COC(=O)[C@@H]1Cc2c([nH]c3ccccc23)[C@H]2C[C@@H](NCCc3cnc[nH]3)C[C@@H](c3ccccc3F)N21	25µM*	28µM*	i	-2%	-11%	-14%	x	x	x
Cc1ccccc1C(=O)N1CCC(n2cc(-c3nc(-c4ccccc4)no3)nn2)CC1	u	-22%	i	4%	57%	-26%	x	x	x
O=C([C@@H]1CCCN1c1nccc(Nc2ccccc2Cl)n1)N1CCC(c2ccccc2)CC1	22µM*	35µM*	x	-4%[12.5 µM]	u	x	x	x	x
c1ccc(CNc2cc(-c3cc(N4CCCCC4)ncn3)c3cc[nH]c3n2)nc1	u	u	7.9µM*	6%	37%	-2%	24%	12%	9.9µM*
Cn1nc(C(=O)N2CCC3(CC2)N=C(c2ccc(Br)cc2)NO3)c2ccccc21	u	u	i	-17%	u	u	x	x	x
N#Cc1cccc(-c2c(C(=O)N3CCCCC3)nc3sccn23)c1	u	u	x	-9%[87.6 µM]	-9%[87.6 µM]	x	x	x	x
COc1ccc(OCC(=O)Nc2ccc(O)c(-c3nc4ccccc4s3)c2)cc1	x	x	x	9%	-2%	x	13%	10%	-14%
O=C1NC2(CCN(C(=O)c3ccccn3)CC2)Oc2ccccc21	-5%[172 µM]	1%[138 µM]	i	6%[87.6 µM]	-22%[87.6 µM]	0%[70.6 µM]	x	x	x
SMILES	HEK293 tox	3T3 cytotox	FLuc inh-1	HEK293 viab	SNCA expr inhib	hNpr1 antagonist	FLuc SDR no ATP	FLuc SDR ATP	FLuc inh-2
COc1ccc(-c2noc(Nc3ccccc3)n2)cc1	u	-26%	1.1µM*	-4%	113%	10µM*	30%	u	2.2µM*
Cc1cc(C)c(S(=O)(=O)n2cc(C)cc2C)c(C)c1	x	x	x	-10%	x	x	x	x	x
Cc1nccn1CCN(C)c1ccc(-c2nc(COc3ccccc3)no2)cn1	u	u	13µM*	5%	-30%	u	20%	18%	9.9µM*
CC1=C[C@@H](CNC(=O)CC2(CC(=O)O)CCCC2)[C@H](C(C)C)C[C@H]1Cc1nc2ccc(F)cc2[nH]1	-15%	-17%	i	-16%	8%	-14%	x	x	x
CC(=O)NC1(C)CCN(Cc2cccc(-c3ccc4c(ccn4C)c3)c2)C1 (stereo not given)	89µM*	79µM*	14µM*	-27%[87.6 µM]	64%[87.6 µM]	u	15%[49.3 µM]	u	10µM*
O=C(NCc1cccnc1)c1cnc2c(c1)N([S+](=O)([O-])c1cccnc1)CCC2	-13%[172 µM]	u	i	4%[87.6 µM]	4%[87.6 µM]	3%[70.6 µM]	x	x	x
COC(=O)c1ccc2c(c1)/C(=C/c1cc(Br)c(O)c(Br)c1)C(=O)N2	x	x	x	x	x	x	5%	2%	9.9µM*
c1ccc2sc([C@H]3CCN(C4CCC4)C3)nc2c1	u	-13%[230 µM]	1.6µM*	-11%[87.6 µM]	u	22µM*	x	x	x
Cc1ccc(-c2cc3c(=O)n(CCNC(=O)c4cc(Cl)ccc4F)ccn3n2)c(C)c1	u	-2%	u	2%	32%	-25%	x	x	x
Cc1ccc(NC(=O)CCc2c(C)nc3cc(-c4ccccc4)nn3c2C)cc1F	x	x	x	13%	u	x	13%	u	u
COc1cc(Cl)ccc1-c1ccc(COc2ccc3c(cnn3CCC(=O)O)c2)cc1	u	-17%[138 µM]	50µM*	-5%[87.6 µM]	-7%[87.6 µM]	-1%[70.6 µM]	9%[49.3 µM]	7%[49.3 µM]	u
COc1ccc(CN2C=C(C(=O)OCc3nc(Cc4cccc(C)c4)no3)C(C)=NS2(=O)=O)cc1	-19%	-33%	i	3%	6%	-2%	x	x	x
